An excerpt weighted towards active compounds, which were near 6.1% of everything screened.
D1 ag: Allosteric Agonists of the Human D1 Dopamine Receptor: qHTS | activation, % at 2 µM | D(1A) dopamine receptor (Homo sapiens), P21728 | AID 504660, 2011 | actives 1% (n = 360,000) | HEK293 T-REx D1 cells, calcium flux, agonist mode; in the data active = activation above about 30%; also: 0% is about no effect
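Tetracycline-induced HEK293 TREx D1 cells, force-coupled to calcium signalling, were dye-loaded with a no-wash calcium kit. Compound was pin-added after a 10 s baseline. Fluorescence was read kinetically at 1 cycle/s for 180 s, with calcium rises flagged as agonism.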
ERG-DNA inh: qHTS for Small Molecule Inhibitors of the ERG Ets/DNA interaction | Potency, µM (series often up to 76.9 µM), for inactives: at the highest dose FP activity, negative = inhibition, most hits filed as inhibitors | Transcriptional regulator ERG (Homo sapiens), P11308 | actives 0.028% (n = 370,000) | fluorescence polarization, His-ERG Ets domain / labelled DNA; active = well fitted inhibition curve with a large enough effect in the polarisation, with a control signal flat; inconclusive = small, poorly fitted or top-dose-only effect, or effect the other way, or a change in a side signal; inactive = no such curve, though single readings can be large or run the other way; the % refers to the polarisation;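 also: polarization taken with two DNA probes labelled with fluorescein and Texas red; potency is read from the fitted curve at half-maximal effect; % of control where 0% means no effect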
Target sequence (P11308 whole entry, looked up, the tested form may be a part): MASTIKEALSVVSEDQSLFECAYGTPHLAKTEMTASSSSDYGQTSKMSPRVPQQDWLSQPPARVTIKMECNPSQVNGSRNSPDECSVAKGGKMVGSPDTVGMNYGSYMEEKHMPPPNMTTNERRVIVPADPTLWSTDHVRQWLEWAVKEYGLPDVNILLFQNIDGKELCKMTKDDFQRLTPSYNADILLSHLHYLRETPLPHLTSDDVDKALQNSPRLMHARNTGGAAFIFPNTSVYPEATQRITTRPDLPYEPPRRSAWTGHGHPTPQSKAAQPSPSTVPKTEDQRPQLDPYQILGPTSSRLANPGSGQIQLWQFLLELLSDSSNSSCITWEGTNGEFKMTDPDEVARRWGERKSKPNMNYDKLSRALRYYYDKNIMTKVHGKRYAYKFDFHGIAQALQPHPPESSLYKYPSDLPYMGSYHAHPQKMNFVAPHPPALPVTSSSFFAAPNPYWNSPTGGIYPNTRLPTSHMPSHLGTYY
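His-tagged ERG Ets domain (1 uM in the protein solution; 300mM KCl, 50mM Tris-HCl, 1mM EDTA, 1mM DTT, pH 7.5) received compound, then a probe mix of 5 nM fluorescein-DNA and 100nM Texas-615-DNA. Fluorescence polarization was read for both dyes.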
D3 antag: qHTS of D3 Dopamine Receptor Antagonist: qHTS. actives 2.5% (n = 360,000). D(3) dopamine receptor (Homo sapiens), P35462. AID 652054, 2013. D3R cells, DiscoveRx beta-arrestin luminescence, antagonist mode; hits give low values. max response, negative = inhibition, %; in the data active = max response below about -50%; inconclusive = no clear call, values can overlap the other calls; also: % is scaled to controls: 0 for no effect and ±100 for the full control effect
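Cells expressing the human receptor were seeded at 1500 cells/well, incubated overnight at 37 degrees C in 5% CO2, then exposed to library compounds with dopamine controls for 90 minutes at 37 degrees C before luminescent detection.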
D3 ag: qHTS of D3 Dopamine Receptor Agonist: qHTS. D(3) dopamine receptor (Homo sapiens), P35462. D3R DiscoveRx beta-arrestin cells, luminescence, 90 min. max activation, %. actives 0.58% (n = 410,000); in the data active = max activation above about 30%; also: 0% is about no effect
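Agonist mode: compounds and dopamine controls were applied to plated cells for 90 min at 37 degrees C after an overnight attachment at 1500 cells/well. Luminescent read-out followed 30 - 60 minutes at room temperature with DiscoveRx detection reagent.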
D1 antagonist: Antagonist of Human D 1 Dopamine Receptor: qHTS | D(1A) dopamine receptor (Homo sapiens), P21728 | HEK293 TREx D1 cells, calcium flux, dopamine EC80; hits give low values | activity change, negative = inhibition, % at 10 µM | actives 3.2% (n = 360,000) | AID 504652, 2011; in the data active = activity change below about -30%; also: % is scaled to controls: 0 for no effect and ±100 for the full control effect
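Kinetic fluorescence of a calcium dye serves as the read-out. D1-expressing Hek293 Trex cells, induced overnight at 30 C, are exposed to compound for 180 s before an EC80 dopamine addition, then read 180 s further.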
D1 PAM: Potentiators of Human D1 Dopamine Receptor: qHTS | AID 504651, 2011 | actives 0.036% (n = 360,000) | potentiation, % at 10 µM | D(1A) dopamine receptor (Homo sapiens), P21728 | HEK293 TREx D1 cells, calcium flux, dopamine EC20 potentiation; in the data active = potentiation above about 30%; also: 0% is about no effect
Starred values were filed as active, the others as inactive; u = inconclusive; x = no result given.

SMILES	D1 ag	ERG-DNA inh	D3 antag	D3 ag	D1 antagonist	D1 PAM
COC(=O)/C=C/c1ccccc1CN1[C@@H](CC(=O)OC)c2ccccc2S1(=O)=O	0	-14%	33	-20	-6	2
COc1ccc(NC(=O)CCSc2nnnn2C)cc1	7	-8%	11	6	-5	5
CCc1cc(C(=O)NNC(=S)Nc2cc(C)ccc2C)cs1	3	-5%	-17	-3	-15	-8
CCCCC[C@H](C)N1C[C@@H](COCc2ccccc2)Oc2cc(N3CC[C@H](O)C3)ccc2S1(=O)=O	x	x	-4	-1	x	x
CCn1c(SCC(=O)NNC(=O)Cc2ccccc2)nnc1-c1ccccc1	-1	-2%	-51*	-10	-29	-5
CC(C)(C)NC(=O)C[C@H]1C[C@H](C(=O)N2CCCCC2)[C@@]2(C)c3[nH]c4ccc(Cl)cc4c3CCN2C1=O	x	15%	u	-20	x	x
CCC(CC)C(=O)Nc1ccc(Sc2ccc([N+](=O)[O-])cc2)cc1	31*	-4%	13	-5	-35*	-8
CC(c1ccccc1C(O)(c1ccccc1)c1ccccc1)N(C)C (stereo not given)	100*	9%	-21	3	-39*	-3
O=C(COc1ccccc1Cl)Nc1ccccc1C(=O)Nc1cccc(C(=O)O)c1	3	2%	10	5	7	2
CC1=NC(=O)C(N=Nc2ccccc2)N1c1ccccc1 (stereo not given)	-1	0%	-58*	-3	0	2
CN1CCN(CCC(=O)N/N=C/c2cc([N+](=O)[O-])ccc2O)CC1	4	-5%	-79*	-24	-4	10
COc1cc(/C=C/c2ccc3cccc(O)c3n2)cc(Cl)c1OC	8	-5%	-52*	-17	3	-7
CN(CC(=O)N1CCN(Cc2ccccc2)CC1)S(=O)(=O)c1ccc(F)cc1	5	-7%	-59*	-9	8	-1
COc1ccc(Cl)cc1C(=O)NCC(c1ccc(N(C)C)cc1)N1CCCC1 (stereo not given)	34*	9%	x	-16	-6	2
COc1ccccc1N(C)S(=O)(=O)c1ccc(C(=O)Nc2ccc3nc(C)sc3c2)cc1	9	-7%	48	7	-44*	-1
CC(=O)C[C@H]1c2ccccc2S(=O)(=O)N1C1CCCC1	x	-7%	-168*	-27	x	x
Cc1ccc2c(c1)C(c1ccncc1)=NNC(c1ccc(F)cc1)=N2	0	0%	-10	-4	-39*	-10
O=C(/C=C/c1ccccc1)NC1CC2CCCC(C1)N2Cc1ccccc1 (stereo not given)	2	x	x	x	-96*	-10
CCCc1cc(=O)[nH]c(SCCOc2ccc(Cl)cc2)n1	0	-11%	3	-6	-2	-2
CC(C)C[C@@H](CNCC(=O)[C@H](Cc1c[nH]c2ccccc12)NC(=O)c1[nH]cnc1C(=O)N[C@H](CN)CC(C)C)NC(=O)c1nc[nH]c1C(=O)N[C@@H](CC(=O)O)C(=O)O	x	3%	u	-34	x	x
COc1ccc(-c2csc(NC(=O)C3=NN(c4ccccc4)C(=O)CC3)n2)cc1	3	0%	103	27	-3	-13
CCCn1cc(CN2CCCC(C(=O)c3ccc4c(c3)OCO4)C2)c(C)n1 (stereo not given)	6	-5%	-53*	-21	14	-6
COc1ccc(C(=O)C2CCCN(Cc3cc(C)c(O)c(C)c3)C2)c(OC)c1 (stereo not given)	13	-6%	u	-25	3	-1
COCCN(CCOC)S(=O)(=O)c1ccc(C(=O)NCCCN2CCOCC2)cc1	0	-9%	11	2	6	-10
COc1cn(CC(=O)Nc2cccc(C)c2)c(CN2CCCCC2)cc1=O	1	1%	x	7	22	1
SMILES	D1 ag	ERG-DNA inh	D3 antag	D3 ag	D1 antagonist	D1 PAM
CN(C)C=Nc1ccccc1C1C=NNC1=O (stereo not given)	1	x	x	x	-34*	-5
COCCCNCCOc1cc(C(C)C)ccc1C	4	7%	-66*	-4	1	-2
CCCN(Cc1nnc(-c2ccccc2Cl)o1)C(=O)COc1ccc(Cl)cc1	5	-1%	-1	0	-23	-7
COc1ccc(/C=C/C(=O)OCC(=O)Nc2ccc(C)cc2)cc1S(=O)(=O)N1CCOCC1	0	4%	-9	1	4	-3
COc1cccc(-c2nn(C)c3sc(C(=O)NCCc4cccc(C)c4)cc23)c1	46*	-1%	x	-8	-11	15
Cc1cc(=O)oc2ccc(OCC(=O)N(Cc3ccc(F)cc3)Cc3ccco3)cc12	17	1%	0	2	-42*	-6
CC1=NC(=O)C(N=Nc2ccccc2C(=O)O)N1c1ccccc1 (stereo not given)	2	7%	51	32*	-11	5
COc1ccc(C(CNC(=O)c2oc3ccc(Cl)cc3c2C)N2CCCCC2)cc1 (stereo not given)	3	-3%	-103*	-18	21	6
COC(=O)C1=NN(C(=O)c2ccccc2)C(C)(O)C1 (stereo not given)	3	x	-16	-6	2	1
O=C1NC[C@H](CCCCN2C[C@H](Cc3ccc(O)cc3)N(CCc3ccc(O)cc3)C(=O)C2=O)N(CCc2ccc(O)cc2)C1=O	x	x	6	2	x	x
COc1ccccc1N1C(=NC(=O)C(C)Oc2ccccc2)SC2CS(=O)(=O)CC21 (stereo not given)	0	9%	-2	6	3	-1
CCOC(=O)c1c(NC(=O)CN2C(=O)NC3(CCCCC3C)C2=O)sc(C)c1CC (stereo not given)	1	7%	u	0	1	6
Cc1ccccc1NC(=O)NCCCN1CCN(c2ccccc2F)CC1	9	5%	x	x	-82*	-5
O=C(CN1CCN(c2ccc(F)cc2)CC1)NCc1ccc(F)cc1	1	-1%	5	2	-16	-9
CC(C)c1ccc(S(=O)(=O)N2CCN(C(=O)c3ccncc3)CC2)cc1	10	-3%	2	1	-31*	x
CCc1ccc(S(=O)(=O)c2cnc3ccc(OC)cc3c2N2CCCC(C)C2)cc1 (stereo not given)	7	6%	x	-14	-56*	-9
COC(=O)Cn1c(=O)n(CCc2ccccc2)c(=O)c2c3c(sc21)CCCC3	2	-4%	-25	-22	-4	-6
CCOC(=O)/C=C1\NC(C)(C)Cc2cc(OC)c(OC)cc21	0	1%	-16	-1	-41*	-6
O=C1OC(c2ccccc2)=NC12CC2c1ccc(Cl)cc1 (stereo not given)	2	8%	-73*	-3	-20	-3

Bioassay records from PubChem.
